In PMC7862700, “An all-to-all approach to the identification of sequence-specific readers for epigenetic DNA modifications on cytosine”:

Experiments:
Assay in all cases: DAPPL (digital affinity profiling via proximity ligation, sequencing); 10 mM Tris-HCl pH 7.5, 50 mM NaCl, 1 mM DTT, 4% glycerol, room temperature, 30 min; GST-TFs on glutathione beads, 16-mer random dsDNA library, 0.1% formaldehyde crosslink after washing; high values mean tight binding
Details in all cases: protein: recombinant; tags: N-terminal GST; dsDNA, one strand shown
FLI1 = molecular target: T1, FLI1 (Homo sapiens, UniProt Q01543 1-452)
T1 sequence: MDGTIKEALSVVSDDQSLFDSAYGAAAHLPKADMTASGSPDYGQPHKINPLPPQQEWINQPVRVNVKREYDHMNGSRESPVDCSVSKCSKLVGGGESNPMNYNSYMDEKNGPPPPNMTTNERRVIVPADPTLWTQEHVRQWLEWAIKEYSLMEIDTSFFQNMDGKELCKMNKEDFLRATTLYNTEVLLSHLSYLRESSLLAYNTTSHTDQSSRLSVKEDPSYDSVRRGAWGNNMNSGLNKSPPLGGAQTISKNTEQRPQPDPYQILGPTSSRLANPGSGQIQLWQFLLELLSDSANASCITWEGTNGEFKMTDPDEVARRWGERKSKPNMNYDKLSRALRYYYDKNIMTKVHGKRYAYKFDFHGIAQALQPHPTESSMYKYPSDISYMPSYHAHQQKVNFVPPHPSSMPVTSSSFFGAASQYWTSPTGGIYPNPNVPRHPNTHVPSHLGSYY
How it was run: (§1)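 After expression in yeast as GST fusions, human transcription factors were bound to glutathione beads, DNA-barcoded and mixed with a tag-only sample. The pools were incubated with 200 nmole of a 16-mer random double-stranded DNA library in Tris/NaCl/DTT/glycerol buffer (30 min, room temperature), washed and crosslinked with 0.1% formaldehyde. Proximity ligation with BsaI/T4 ligase ran for 1 h at 37 °C, before PCR amplification and sequencing on an Illumina NextSeq500. Binding signal is a hexamer's read frequency for a factor divided by its frequency for the tag-only sample.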

ELK1 = molecular target: T2, ELK1 (Homo sapiens, UniProt P19419 1-428)
T2 sequence: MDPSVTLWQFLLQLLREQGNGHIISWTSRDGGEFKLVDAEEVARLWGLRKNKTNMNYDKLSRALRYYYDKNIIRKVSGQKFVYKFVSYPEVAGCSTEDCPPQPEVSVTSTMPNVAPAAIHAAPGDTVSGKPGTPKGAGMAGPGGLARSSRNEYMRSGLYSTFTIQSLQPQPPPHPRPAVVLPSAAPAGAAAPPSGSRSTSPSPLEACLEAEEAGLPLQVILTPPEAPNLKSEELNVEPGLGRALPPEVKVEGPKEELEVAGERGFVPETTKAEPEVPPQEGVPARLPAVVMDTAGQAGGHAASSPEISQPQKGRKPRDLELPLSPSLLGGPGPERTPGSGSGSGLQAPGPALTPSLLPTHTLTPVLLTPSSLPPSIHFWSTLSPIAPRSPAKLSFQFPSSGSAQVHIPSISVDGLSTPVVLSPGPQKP
How it was run: as §1

ELF1 = ELF1 (Homo sapiens, UniProt P32519 1-619)
How it was run: as §1

SPIB = SPIB (Homo sapiens, UniProt Q01892 1-262)
How it was run: as §1

ETV5 = ETV5 (Homo sapiens, UniProt P41161 1-510)
How it was run: as §1

SPIC = molecular target: T3, SPIC (Homo sapiens, UniProt Q8N5J4 1-248)
T3 sequence: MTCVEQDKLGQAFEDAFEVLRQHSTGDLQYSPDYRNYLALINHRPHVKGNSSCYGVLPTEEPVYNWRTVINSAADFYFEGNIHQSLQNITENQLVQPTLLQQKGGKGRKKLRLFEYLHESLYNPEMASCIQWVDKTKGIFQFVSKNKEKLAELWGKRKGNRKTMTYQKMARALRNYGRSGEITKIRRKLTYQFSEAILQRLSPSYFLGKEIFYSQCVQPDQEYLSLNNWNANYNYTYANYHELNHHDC
How it was run: as §1

ELF4 = ELF4 (Homo sapiens, UniProt Q99607 1-663)
How it was run: as §1

ERF = molecular target: T4, ERF (Homo sapiens, UniProt P50548 1-548)
T4 sequence: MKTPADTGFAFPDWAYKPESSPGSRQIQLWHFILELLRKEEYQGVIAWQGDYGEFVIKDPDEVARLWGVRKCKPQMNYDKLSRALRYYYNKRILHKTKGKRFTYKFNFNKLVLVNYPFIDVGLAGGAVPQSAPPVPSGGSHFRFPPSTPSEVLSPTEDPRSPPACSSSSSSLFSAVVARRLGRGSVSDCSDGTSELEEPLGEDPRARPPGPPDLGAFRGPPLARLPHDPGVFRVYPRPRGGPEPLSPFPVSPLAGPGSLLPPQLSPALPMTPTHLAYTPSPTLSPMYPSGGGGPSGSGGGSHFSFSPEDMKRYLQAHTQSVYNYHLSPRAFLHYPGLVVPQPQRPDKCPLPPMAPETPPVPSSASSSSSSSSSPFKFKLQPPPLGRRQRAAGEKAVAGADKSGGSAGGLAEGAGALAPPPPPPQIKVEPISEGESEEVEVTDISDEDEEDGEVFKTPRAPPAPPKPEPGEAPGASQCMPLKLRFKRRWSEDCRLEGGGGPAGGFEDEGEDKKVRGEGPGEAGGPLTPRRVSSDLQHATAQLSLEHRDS
How it was run: as §1

ERG = molecular target: T5, ERG (Homo sapiens, UniProt P11308 1-479)
T5 sequence: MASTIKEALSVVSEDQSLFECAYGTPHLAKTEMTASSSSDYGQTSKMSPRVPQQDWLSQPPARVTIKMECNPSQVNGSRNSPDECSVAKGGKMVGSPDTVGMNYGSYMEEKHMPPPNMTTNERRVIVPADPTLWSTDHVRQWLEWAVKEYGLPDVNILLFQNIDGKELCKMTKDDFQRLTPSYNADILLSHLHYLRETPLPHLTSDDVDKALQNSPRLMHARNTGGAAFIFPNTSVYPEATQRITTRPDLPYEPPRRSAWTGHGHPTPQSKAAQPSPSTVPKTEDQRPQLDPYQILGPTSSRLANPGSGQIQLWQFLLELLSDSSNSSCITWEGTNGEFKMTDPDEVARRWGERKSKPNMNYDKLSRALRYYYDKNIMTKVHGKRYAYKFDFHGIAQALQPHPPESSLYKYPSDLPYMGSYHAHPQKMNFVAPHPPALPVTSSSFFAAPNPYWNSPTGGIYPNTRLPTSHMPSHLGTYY
How it was run: as §1

ELK3 = molecular target: T6, ELK3 (Homo sapiens, UniProt P41970 1-407)
T6 sequence: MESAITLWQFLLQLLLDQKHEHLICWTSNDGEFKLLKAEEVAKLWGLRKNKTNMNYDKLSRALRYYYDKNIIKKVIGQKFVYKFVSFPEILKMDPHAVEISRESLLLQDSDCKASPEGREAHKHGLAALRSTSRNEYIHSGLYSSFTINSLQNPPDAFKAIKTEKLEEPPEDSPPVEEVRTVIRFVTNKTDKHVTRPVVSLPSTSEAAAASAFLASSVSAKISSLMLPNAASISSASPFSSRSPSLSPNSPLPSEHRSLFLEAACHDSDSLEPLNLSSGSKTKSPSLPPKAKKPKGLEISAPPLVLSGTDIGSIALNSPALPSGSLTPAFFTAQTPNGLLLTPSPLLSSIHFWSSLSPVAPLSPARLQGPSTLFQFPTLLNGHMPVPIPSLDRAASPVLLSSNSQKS
How it was run: as §1

FEV = molecular target: T7, FEV (Homo sapiens, UniProt Q99581 1-238)
T7 sequence: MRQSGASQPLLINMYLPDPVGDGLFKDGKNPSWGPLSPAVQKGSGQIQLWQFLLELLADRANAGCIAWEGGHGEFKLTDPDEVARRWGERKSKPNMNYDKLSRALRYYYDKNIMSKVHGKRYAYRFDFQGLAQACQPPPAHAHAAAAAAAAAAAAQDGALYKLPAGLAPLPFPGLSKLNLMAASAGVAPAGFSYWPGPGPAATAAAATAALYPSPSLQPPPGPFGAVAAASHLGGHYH
How it was run: as §1

ETV1 = ETV1 (Homo sapiens, UniProt P50549 1-477)
How it was run: as §1

ETV3L = molecular target: T8, ETV3L (Homo sapiens, UniProt Q6ZN32 1-361)
T8 sequence: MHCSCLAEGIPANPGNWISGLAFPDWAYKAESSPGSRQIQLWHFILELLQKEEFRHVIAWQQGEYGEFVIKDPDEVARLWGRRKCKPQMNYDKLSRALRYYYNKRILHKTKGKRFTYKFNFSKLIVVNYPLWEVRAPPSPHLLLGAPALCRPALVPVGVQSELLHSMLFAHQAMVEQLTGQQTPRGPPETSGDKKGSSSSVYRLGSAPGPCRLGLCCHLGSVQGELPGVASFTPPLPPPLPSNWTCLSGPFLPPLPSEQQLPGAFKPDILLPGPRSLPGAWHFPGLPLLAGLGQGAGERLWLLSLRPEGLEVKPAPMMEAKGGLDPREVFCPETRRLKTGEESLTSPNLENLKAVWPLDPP
How it was run: as §1

SPDEF = molecular target: T9, SPDEF (Homo sapiens, UniProt O95238 1-335)
T9 sequence: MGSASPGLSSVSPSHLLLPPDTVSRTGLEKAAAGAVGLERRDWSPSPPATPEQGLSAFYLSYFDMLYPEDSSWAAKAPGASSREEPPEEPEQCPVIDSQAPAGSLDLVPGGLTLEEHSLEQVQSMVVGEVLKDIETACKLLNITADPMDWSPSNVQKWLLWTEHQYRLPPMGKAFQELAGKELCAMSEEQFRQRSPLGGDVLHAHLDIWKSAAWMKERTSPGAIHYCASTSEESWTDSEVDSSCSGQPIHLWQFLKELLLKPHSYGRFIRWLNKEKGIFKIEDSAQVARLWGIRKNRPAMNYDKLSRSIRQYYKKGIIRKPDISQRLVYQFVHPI
How it was run: as §1

ETV3 = molecular target: T10, ETV3 (Homo sapiens, UniProt P41162-2 1-143)
T10 sequence: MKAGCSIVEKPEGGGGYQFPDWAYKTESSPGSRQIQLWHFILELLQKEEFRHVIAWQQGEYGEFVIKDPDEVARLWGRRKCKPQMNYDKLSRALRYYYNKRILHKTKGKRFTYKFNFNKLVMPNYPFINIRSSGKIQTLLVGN
How it was run: as §1

ETV6 = ETV6 (Homo sapiens, UniProt P41212 1-452)
How it was run: as §1

Chain of ELF4 (Q99607 whole entry): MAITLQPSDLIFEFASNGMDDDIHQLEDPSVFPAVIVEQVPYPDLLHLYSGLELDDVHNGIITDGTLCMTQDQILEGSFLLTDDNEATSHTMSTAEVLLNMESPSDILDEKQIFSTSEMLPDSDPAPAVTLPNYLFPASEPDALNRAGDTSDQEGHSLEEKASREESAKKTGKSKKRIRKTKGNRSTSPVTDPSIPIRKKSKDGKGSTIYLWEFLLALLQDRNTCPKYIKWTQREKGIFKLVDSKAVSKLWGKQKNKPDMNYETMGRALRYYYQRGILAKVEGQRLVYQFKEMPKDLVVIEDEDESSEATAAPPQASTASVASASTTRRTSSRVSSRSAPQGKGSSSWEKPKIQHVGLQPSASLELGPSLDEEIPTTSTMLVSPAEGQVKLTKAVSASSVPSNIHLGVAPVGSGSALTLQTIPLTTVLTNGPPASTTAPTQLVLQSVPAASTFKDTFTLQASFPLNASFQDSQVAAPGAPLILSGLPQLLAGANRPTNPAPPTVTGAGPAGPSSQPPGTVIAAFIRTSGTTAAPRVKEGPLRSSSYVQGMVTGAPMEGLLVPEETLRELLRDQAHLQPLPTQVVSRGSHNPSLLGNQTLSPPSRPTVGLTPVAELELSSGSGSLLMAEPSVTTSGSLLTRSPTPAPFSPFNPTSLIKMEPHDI
Chain of SPIB (Q01892 whole entry): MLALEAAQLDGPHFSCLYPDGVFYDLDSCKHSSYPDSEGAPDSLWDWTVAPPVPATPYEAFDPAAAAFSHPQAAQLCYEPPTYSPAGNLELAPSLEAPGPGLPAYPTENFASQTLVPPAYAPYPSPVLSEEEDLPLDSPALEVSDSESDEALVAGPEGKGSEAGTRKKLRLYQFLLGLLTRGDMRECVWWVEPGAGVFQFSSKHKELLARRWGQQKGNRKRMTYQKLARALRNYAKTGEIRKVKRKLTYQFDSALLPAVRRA
Chain of ELF1 (P32519 whole entry): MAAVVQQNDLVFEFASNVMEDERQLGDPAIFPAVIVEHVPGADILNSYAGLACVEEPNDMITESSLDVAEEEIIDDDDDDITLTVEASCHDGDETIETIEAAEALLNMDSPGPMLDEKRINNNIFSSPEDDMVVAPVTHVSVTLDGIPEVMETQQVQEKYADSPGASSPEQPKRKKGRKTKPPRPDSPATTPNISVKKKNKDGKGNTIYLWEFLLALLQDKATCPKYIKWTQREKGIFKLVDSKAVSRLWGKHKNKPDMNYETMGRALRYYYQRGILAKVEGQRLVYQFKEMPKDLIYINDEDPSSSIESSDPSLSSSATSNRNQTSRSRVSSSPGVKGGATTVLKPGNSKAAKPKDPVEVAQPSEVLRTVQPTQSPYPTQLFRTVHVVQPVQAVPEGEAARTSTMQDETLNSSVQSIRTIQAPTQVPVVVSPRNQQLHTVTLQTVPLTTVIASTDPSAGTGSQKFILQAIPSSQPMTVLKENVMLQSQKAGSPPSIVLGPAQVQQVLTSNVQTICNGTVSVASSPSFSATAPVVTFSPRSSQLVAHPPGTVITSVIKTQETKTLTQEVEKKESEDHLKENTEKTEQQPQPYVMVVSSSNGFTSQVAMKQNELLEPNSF
Chain of ETV5 (P41161 whole entry): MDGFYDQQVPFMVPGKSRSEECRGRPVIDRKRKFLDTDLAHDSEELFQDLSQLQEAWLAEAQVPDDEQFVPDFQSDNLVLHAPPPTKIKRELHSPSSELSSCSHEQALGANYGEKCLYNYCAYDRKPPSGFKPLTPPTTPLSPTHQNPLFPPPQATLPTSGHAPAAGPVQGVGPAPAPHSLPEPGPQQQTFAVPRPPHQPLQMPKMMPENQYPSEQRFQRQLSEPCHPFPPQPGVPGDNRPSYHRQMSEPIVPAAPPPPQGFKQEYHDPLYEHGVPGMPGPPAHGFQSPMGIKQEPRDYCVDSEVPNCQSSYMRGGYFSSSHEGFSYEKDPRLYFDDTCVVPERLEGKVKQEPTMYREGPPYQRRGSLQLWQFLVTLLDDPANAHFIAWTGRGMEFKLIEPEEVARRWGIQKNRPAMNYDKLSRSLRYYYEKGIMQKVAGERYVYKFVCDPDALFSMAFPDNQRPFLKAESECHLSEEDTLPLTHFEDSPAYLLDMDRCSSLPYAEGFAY
Chain of ETV6 (P41212 whole entry): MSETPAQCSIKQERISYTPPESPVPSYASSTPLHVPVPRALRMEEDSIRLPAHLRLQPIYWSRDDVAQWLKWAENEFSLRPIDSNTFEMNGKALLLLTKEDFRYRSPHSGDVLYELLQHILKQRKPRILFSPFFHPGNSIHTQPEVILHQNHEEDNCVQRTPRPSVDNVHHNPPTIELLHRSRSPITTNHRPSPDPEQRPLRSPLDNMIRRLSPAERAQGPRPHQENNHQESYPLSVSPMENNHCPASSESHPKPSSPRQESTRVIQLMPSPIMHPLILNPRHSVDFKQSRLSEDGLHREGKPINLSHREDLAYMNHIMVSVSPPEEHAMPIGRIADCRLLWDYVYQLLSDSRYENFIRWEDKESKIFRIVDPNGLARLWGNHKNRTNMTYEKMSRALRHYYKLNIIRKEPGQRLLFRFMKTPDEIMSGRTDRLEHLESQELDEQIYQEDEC
Chain of ETV1 (P50549 whole entry): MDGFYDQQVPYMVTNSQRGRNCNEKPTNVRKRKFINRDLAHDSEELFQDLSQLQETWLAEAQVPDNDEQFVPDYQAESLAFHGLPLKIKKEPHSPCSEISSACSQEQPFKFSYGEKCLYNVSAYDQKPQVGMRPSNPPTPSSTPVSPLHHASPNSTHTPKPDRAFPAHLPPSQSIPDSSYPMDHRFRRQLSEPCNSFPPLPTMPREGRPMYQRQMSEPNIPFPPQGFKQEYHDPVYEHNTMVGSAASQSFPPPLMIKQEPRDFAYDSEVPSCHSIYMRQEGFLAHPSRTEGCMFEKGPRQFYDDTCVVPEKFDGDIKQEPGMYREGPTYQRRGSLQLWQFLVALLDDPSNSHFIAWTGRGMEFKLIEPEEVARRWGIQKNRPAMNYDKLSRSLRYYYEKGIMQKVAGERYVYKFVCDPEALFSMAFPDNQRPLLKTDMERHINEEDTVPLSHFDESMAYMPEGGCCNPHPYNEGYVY

Sequence	binding signal (FLI1)	binding signal (ELK1)	binding signal (ELF1)	binding signal (SPIB)	binding signal (ETV5)	binding signal (SPIC)	binding signal (ELF4)	binding signal (ERF)	binding signal (ERG)	binding signal (ELK3)	binding signal (FEV)	binding signal (ETV1)	binding signal (ETV3L)	binding signal (SPDEF)	binding signal (ETV3)	binding signal (ETV6)
CATCCA	1.01 fold enrichment (6-mer frequency, TF over GST control)	1.06 fold enrichment (6-mer frequency, TF over GST control)	1.02 fold enrichment (6-mer frequency, TF over GST control)	1 fold enrichment (6-mer frequency, TF over GST control)	1.01 fold enrichment (6-mer frequency, TF over GST control)	1.05 fold enrichment (6-mer frequency, TF over GST control)	1.02 fold enrichment (6-mer frequency, TF over GST control)	1.01 fold enrichment (6-mer frequency, TF over GST control)	–	–	–	–	–	–	–	–
GCCCCA	1.06 fold enrichment (6-mer frequency, TF over GST control)	1.04 fold enrichment (6-mer frequency, TF over GST control)	1.05 fold enrichment (6-mer frequency, TF over GST control)	1 fold enrichment (6-mer frequency, TF over GST control)	1.02 fold enrichment (6-mer frequency, TF over GST control)	1.05 fold enrichment (6-mer frequency, TF over GST control)	1.07 fold enrichment (6-mer frequency, TF over GST control)	–	1.1 fold enrichment (6-mer frequency, TF over GST control)	1.1 fold enrichment (6-mer frequency, TF over GST control)	1.07 fold enrichment (6-mer frequency, TF over GST control)	1.03 fold enrichment (6-mer frequency, TF over GST control)	1.12 fold enrichment (6-mer frequency, TF over GST control)	1.03 fold enrichment (6-mer frequency, TF over GST control)	1.06 fold enrichment (6-mer frequency, TF over GST control)	1.03 fold enrichment (6-mer frequency, TF over GST control)
